# Test results as given in PubChem BioAssay AID1159580 (chemical genetic matrix, 2015).
# In all, about 5,500 compounds went through this assay and about 2,000 (36%) were called active. Another 18% or so got no clear call; they are omitted. Some of the results follow. A number with no mark means an inactive call. Cut-off read from the data, not from the text of the source: active = normalized growth mostly below about 0.91 (no sharp cut-off); inconclusive = no clear call, values can overlap the other calls; inactive = mostly above about 0.92.
# Experiment: chemical genetic growth profiling, strain panel (AID 1159580);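 note: tested at 20 µM; growth read once vehicle control cultures reached saturation at 30 °C; 1 = growth at the plate median or of vehicle wells; lower values mean less growth of the strain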
# Conditions: S. cerevisiae deletion strains, growth OD
compound,measurement,setting,value
CCCCCC[C@@H]([C@@H](C)O)n1cnc2c(N)ncnc21,normalized growth,"locus YAL040C, strain CLN3, active compounds read low",1.02
same,normalized growth,"locus YCL061C, strain MRC1 (second series), active compounds read low",1
same,normalized growth,"locus YDR150W, strain NUM1, active compounds read low",1.01
same,normalized growth,"locus YDR363W, strain ESC2, active compounds read low",1
same,normalized growth,"locus YER002W, strain NOP16, active compounds read low",1.01
same,normalized growth,"locus YGR229C, strain SMI1, active compounds read low",0.945
same,normalized growth,"locus YJR075W, strain HOC1, active compounds read low",0.99
same,normalized growth,"locus YMR263W, strain SAP30, active compounds read low",1
same,normalized growth,"locus YNL128W, strain TEP1, active compounds read low",0.992
same,normalized growth,"locus YNL175C, strain NOP13, active compounds read low",1.02
same,normalized growth,"locus YNL197C, strain WHI3, active compounds read low",1.01
same,normalized growth,"locus YNL224C, strain SQS1, active compounds read low",0.992
same,normalized growth,"locus YOR083W, strain WHI5 (second series), active compounds read low",1.06
same,normalized growth,"locus YPL241C, strain CIN2, active compounds read low",1
O=C(CSCc1nc(-c2ccc(Cl)cc2)cs1)N/N=C\c1cccs1,normalized growth,"locus YAR019C, strain CDC15, active compounds read low",0.984
same,normalized growth,"locus YBL105C, strain PKC1, active compounds read low",0.97
same,normalized growth,"locus YBR135W, strain CKS1, active compounds read low",0.969
same,normalized growth,"locus YBR136W, strain MEC1, active compounds read low",0.972
same,normalized growth,"locus YBR160W, strain CDC28, active compounds read low",0.969
same,normalized growth,"locus YDL017W, strain CDC7, active compounds read low",0.97
same,normalized growth,"locus YDL028C, strain MPS1, active compounds read low",0.973
same,normalized growth,"locus YDL101C, strain DUN1, active compounds read low",0.978
same,normalized growth,"locus YDL108W, strain KIN28, active compounds read low",0.975
same,normalized growth,"locus YDL132W, strain cdc53, active compounds read low",0.966
same,normalized growth,"locus YDL214C, strain PRR2, active compounds read low",0.91
same,normalized growth,"locus YDR052C, strain DBF4, active compounds read low",0.98
same,normalized growth,"locus YDR054C, strain cdc34, active compounds read low",0.97
same,normalized growth,"locus YDR226W, strain ADK1, active compounds read low",0.972
same,normalized growth,"locus YDR477W, strain SNF1, active compounds read low",0.953
same,normalized growth,"locus YER123W, strain YCK3, active compounds read low",0.908
same,normalized growth,"locus YER133W, strain GLC7, active compounds read low",0.946
same,normalized growth,"locus YFL009W, strain cdc4, active compounds read low",0.971
same,normalized growth,"locus YFL029C, strain CAK1, active compounds read low",0.973
same,normalized growth,"locus YFR003C, strain YPI1, active compounds read low",0.962
same,normalized growth,"locus YFR019W, strain FAB1, active compounds read low",0.929
same,normalized growth,"locus YFR028C, strain CDC14, active compounds read low",0.963
same,normalized growth,"locus YGR040W, strain KSS1, active compounds read low",0.935
same,normalized growth,"locus YGR052W, strain FMP48, active compounds read low",0.948
same,normalized growth,"locus YGR092W, strain DBF2, active compounds read low",0.98
same,normalized growth,"locus YHR030C, strain SLT2, active compounds read low",1.01
same,normalized growth,"locus YHR079C, strain IRE1, active compounds read low",1.03
same,normalized growth,"locus YHR082C, strain KSP1, active compounds read low",0.998
same,normalized growth,"locus YHR205W, strain SCH9, active compounds read low",0.935
same,normalized growth,"locus YIL147C, strain SLN1, active compounds read low",0.975
same,normalized growth,"locus YJL095W, strain BCK1, active compounds read low",0.936
same,normalized growth,"locus YJL128C, strain PBS2, active compounds read low",0.924
same,normalized growth,"locus YJL157C, strain FAR1, active compounds read low",0.95
same,normalized growth,"locus YJR016C, strain ILV3, active compounds read low",0.974
same,normalized growth,"locus YJR066W, strain TOR1 (second series), active compounds read low",0.951
same,normalized growth,"locus YJR066W, strain TOR1, active compounds read low",1.02
same,normalized growth,"locus YKL048C, strain ELM1, active compounds read low",0.944
same,normalized growth,"locus YKL067W, strain YNK1, active compounds read low",0.932
same,normalized growth,"locus YKL101W, strain HSL1, active compounds read low",0.921
same,normalized growth,"locus YKL193C, strain SDS22, active compounds read low",0.972
same,normalized growth,"locus YKL203C, strain TOR2, active compounds read low",1
same,normalized growth,"locus YLR113W, strain HOG1, active compounds read low",0.831 (active)
same,normalized growth,"locus YLR133W, strain CKI1, active compounds read low",0.917
same,normalized growth,"locus YLR403W, strain SFP1, active compounds read low",0.933
same,normalized growth,"locus YML070W, strain DAK1, active compounds read low",0.93
same,normalized growth,"locus YMR001C, strain CDC5, active compounds read low",0.976
same,normalized growth,"locus YMR205C, strain PFK2 (second series), active compounds read low",0.942
same,normalized growth,"locus YMR277W, strain FCP1, active compounds read low",0.98
same,normalized growth,"locus YNL006W, strain LST8, active compounds read low",0.973
same,normalized growth,"locus YNL020C, strain ARK1, active compounds read low",0.925
same,normalized growth,"locus YNL161W, strain CBK1, active compounds read low",0.969
same,normalized growth,"locus YNL183C, strain NPR1, active compounds read low",0.971
same,normalized growth,"locus YNL207W, strain RIO2, active compounds read low",0.967
same,normalized growth,"locus YNL222W, strain SSU72, active compounds read low",0.974
same,normalized growth,"locus YNL307C, strain MCK1 (second series), active compounds read low",0.956
same,normalized growth,"locus YOL078W, strain AVO1, active compounds read low",0.966
same,normalized growth,"locus YOL136C, strain PFK27, active compounds read low",0.866
same,normalized growth,"locus YOR061W, strain CKA2, active compounds read low",0.943
same,normalized growth,"locus YOR119C, strain RIO1, active compounds read low",0.994
same,normalized growth,"locus YOR231W, strain MKK1, active compounds read low",0.927
same,normalized growth,"locus YOR329C, strain SCD5, active compounds read low",0.975
same,normalized growth,"locus YPL031C, strain PHO85, active compounds read low",0.96
same,normalized growth,"locus YPL153C, strain RAD53, active compounds read low",0.969
same,normalized growth,"locus YPL204W, strain HRR25, active compounds read low",0.906
same,normalized growth,"locus YPL209C, strain IPL1, active compounds read low",0.969
same,normalized growth,"locus YPL256C, strain CLN2, active compounds read low",0.965
same,normalized growth,"locus YPR025C, strain CCL1, active compounds read low",0.979
same,normalized growth,"locus YPR106W, strain ISR1, active compounds read low",0.97
same,normalized growth,"locus YPR111W, strain DBF20, active compounds read low",0.952
same,normalized growth,"strain NNK1, active compounds read low",0.966
same,normalized growth,"strain TSCII, active compounds read low",0.968
